PubChem BioAssay (Tox21)
Several values for one entry are separate records, joined by “and”; a condition that tells them apart may be missing. Identical values can stand only once. Results filed as inconclusive are left out. Where a call stands in place of a potency, no number is given. Where a structure was tested more than once in an assay, its records may differ in their call. Activity calls are given as the source filed them. Unless noted, calls come from the whole dose curve; as a rule, active = well fitted curve in the direction sought with a large enough effect in the repeat runs; inconclusive = weak or mixed curves; inactive = no such curve, though single readings can be large; an effect the other way counts as inactive or inconclusive.

Legend:
[1] = qHTS assay to identify aromatase inhibitors - cell viability counter screen (AID 743084); conditions: MCF-7 aro ERE viability, CellTiter-Fluor, 24 h; series mostly up to 70.3 µM;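 note: cells stimulated with testosterone during compound exposure; nearly all actives have a fitted effect of over 55% in size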; note: potency is the fitted concentration of half-maximal effect
[2] = molecular target: Aryl hydrocarbon receptor (Homo sapiens) (UniProt P35869); experiment: qHTS assay to identify small molecule that activate the aryl hydrocarbon receptor (AhR) signaling pathway (AID 743085); conditions: HepG2 AhR-luc (HG2L7.5c1), luciferase, 24 h; series mostly up to 70.3 µM; note: nearly all actives have a fitted effect of over 15% in size; note: potency is the fitted concentration of half-maximal effect;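 for activation: HG2L7.5c1 human HepG2 liver cells with stably integrated DRE-driven firefly reporter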
Outline: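 AhR agonist activity is inferred from enhanced light output of a DRE-controlled firefly luciferase reporter in HepG2 cells, measured with ONE-Glo following 24 h treatment at 37C.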

[3] = qHTS assay to identify small molecule that activate the aryl hydrocarbon receptor (AhR) signaling pathway - cell viability counter screen (AID 743086); conditions: HepG2-AhR-luc viability, CellTiter-Fluor, 24 h; series mostly up to 70.3 µM;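 note: HepG2 liver cells carrying the AhR DRE luciferase reporter; nearly all actives have a fitted effect of over 45% in size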
Outline: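 HepG2-AhR-luc (HG2L7.5c1) cells, 4000/well, treated 24 h at 37 C with compound; viability measured as CellTiter-Fluor fluorescence after 30 min in the same wells as the luciferase read.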

[4] = molecular target: Peroxisome proliferator-activated receptor gamma (Homo sapiens) (UniProt P37231); experiment: qHTS assay to identify small molecule agonists of the peroxisome proliferator-activated receptor gamma (PPARg) signaling pathway (AID 743094; active = well fitted activation curve with a large enough effect in the signal ratio in the repeat runs, not every such curve was filed as active; the % refers to the signal ratio); conditions: HEK293H PPARg-UAS-bla, beta-lactamase FRET ratio, 17 h; series mostly up to 57 µM
Outline: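 Following 5 h plating at 37C, PPARg-bla HEK293H cells receive compound or DMSO for 17 h; fluorescence intensity is recorded after LiveBLAzer B/G loading for 1 h at room temperature.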

[5] = molecular target: Peroxisome proliferator-activated receptor gamma (Homo sapiens) (UniProt P37231); experiment: qHTS assay to identify small molecule antagonists of the peroxisome proliferator-activated receptor gamma (PPARg) signaling pathway (AID 743191; calls by dose curve; note: nearly all actives have a fitted effect of over 30% in size; note: potency is the fitted concentration of half-maximal effect); conditions: HEK293H PPARg-UAS-bla, beta-lactamase ratio, antagonist, 17 h; series mostly up to 62.6 µM
Outline: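 GeneBLAzer PPARg UAS-bla HEK293H cells, 5 h post-plating, exposed to compounds 17 h at 37C. LiveBLAzer B/G FRET substrate added for 1 h at room temperature; beta-lactamase reporter read by fluorescence intensity.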

[6] = qHTS assay to identify small molecule antagonists of the peroxisome proliferator-activated receptor gamma (PPARg) signaling pathway - cell viability counter screen (AID 743194); conditions: PPARg-bla HEK293H viability, CellTiter-Glo luminescence, 17 h, co-treated with 50 nM rosiglitazone; series mostly up to 62.6 µM; note: nearly all actives have a fitted effect of over 55% in size
Outline: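 Cytotoxicity counter screen in PPARg-bla HEK293H cells, same wells as reporter assay. Compounds plus 50 nM rosiglitazone (final) for 17 h at 37 C, then viability read by CellTiter-Glo luminescence.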

[7] = qHTS assay for small molecule agonists of the antioxidant response element (ARE) signaling pathway (AID 743202; active = well fitted activation curve with a large enough effect in the signal ratio in the repeat runs, not every such curve was filed as active; the % refers to the signal ratio; note: potency is the fitted concentration of half-maximal effect); conditions: HepG2 ARE-bla reporter, beta-lactamase FRET, 16 h; series mostly up to 73.3 µM
Outline: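 ARE-bla HepG2 cells (beta-lactamase reporter under the antioxidant response element), plated 5 hours, then exposed to compounds 16 hours at 37 C. LiveBLAzer B/G FRET substrate added for 2 hours at room temperature; fluorescence intensity read.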

[8] = qHTS assay for small molecule agonists of the antioxidant response element (ARE) signaling pathway - cell viability counter screen (AID 743203; calls by dose curve; note: nearly all actives have a fitted effect of over 55% in size; note: potency is the fitted concentration of half-maximal effect); conditions: ARE-bla HepG2 viability, CellTiter-Glo luminescence, 16 h; series mostly up to 73.3 µM
Outline: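 Compounds in DMSO were pinned onto ARE-bla HepG2 cells plated 5 hrs earlier at 2,000 cells/well. Sixteen hours later at 37C/5% CO2, CellTiter-Glo was added and luminescence measured after 30 min at room temperature.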

[9] = qHTS assay for small molecule activators of the heat shock response signaling pathway - cell viability counter screen (AID 743209); conditions: HSE-bla HeLa viability, CellTiter-Glo luminescence, 5 h; series mostly up to 62.6 µM; note: nearly all actives have a fitted effect of over 50% in size
Outline: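 Counter screen for cytotoxicity in HeLa HSE-bla reporter cells. Treatment was 5 h at 37 C; viability was detected by luminescent ATP assay (CellTiter-Glo) in the same wells as the beta-lactamase read.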

[10] = qHTS assay for small molecule activators of the heat shock response signaling pathway (AID 743210; active = well fitted activation curve with a large enough effect in the signal ratio in the repeat runs, with a control signal flat, not every such curve was filed as active; the % refers to the signal ratio); conditions: HeLa HSE-bla reporter, beta-lactamase ratio, 5 h; series mostly up to 62.6 µM
Outline: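 HSE-bla HeLa cells (beta-lactamase reporter under heat shock response elements), plated overnight, then exposed to compounds 5 h at 37 C; LiveBLAzer B/G FRET substrate added, 2.5 h at room temperature, fluorescence intensity read.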

Peroxisome proliferator-activated receptor gamma (Homo sapiens), sequence (P37231 whole entry, looked up): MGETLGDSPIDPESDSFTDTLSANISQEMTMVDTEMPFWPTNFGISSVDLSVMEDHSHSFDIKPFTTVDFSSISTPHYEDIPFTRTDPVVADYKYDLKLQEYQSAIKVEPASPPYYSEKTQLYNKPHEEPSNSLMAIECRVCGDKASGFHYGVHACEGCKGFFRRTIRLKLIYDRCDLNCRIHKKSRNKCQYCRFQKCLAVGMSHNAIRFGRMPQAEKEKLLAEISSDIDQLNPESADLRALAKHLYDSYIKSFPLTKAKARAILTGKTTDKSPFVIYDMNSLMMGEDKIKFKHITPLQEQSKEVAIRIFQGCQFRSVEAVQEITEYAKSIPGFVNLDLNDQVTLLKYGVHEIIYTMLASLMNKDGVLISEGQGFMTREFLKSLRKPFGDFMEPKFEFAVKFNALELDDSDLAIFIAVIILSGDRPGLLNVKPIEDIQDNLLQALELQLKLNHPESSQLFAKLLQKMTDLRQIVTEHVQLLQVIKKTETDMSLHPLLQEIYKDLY
Aryl hydrocarbon receptor (Homo sapiens), sequence (P35869 whole entry, looked up): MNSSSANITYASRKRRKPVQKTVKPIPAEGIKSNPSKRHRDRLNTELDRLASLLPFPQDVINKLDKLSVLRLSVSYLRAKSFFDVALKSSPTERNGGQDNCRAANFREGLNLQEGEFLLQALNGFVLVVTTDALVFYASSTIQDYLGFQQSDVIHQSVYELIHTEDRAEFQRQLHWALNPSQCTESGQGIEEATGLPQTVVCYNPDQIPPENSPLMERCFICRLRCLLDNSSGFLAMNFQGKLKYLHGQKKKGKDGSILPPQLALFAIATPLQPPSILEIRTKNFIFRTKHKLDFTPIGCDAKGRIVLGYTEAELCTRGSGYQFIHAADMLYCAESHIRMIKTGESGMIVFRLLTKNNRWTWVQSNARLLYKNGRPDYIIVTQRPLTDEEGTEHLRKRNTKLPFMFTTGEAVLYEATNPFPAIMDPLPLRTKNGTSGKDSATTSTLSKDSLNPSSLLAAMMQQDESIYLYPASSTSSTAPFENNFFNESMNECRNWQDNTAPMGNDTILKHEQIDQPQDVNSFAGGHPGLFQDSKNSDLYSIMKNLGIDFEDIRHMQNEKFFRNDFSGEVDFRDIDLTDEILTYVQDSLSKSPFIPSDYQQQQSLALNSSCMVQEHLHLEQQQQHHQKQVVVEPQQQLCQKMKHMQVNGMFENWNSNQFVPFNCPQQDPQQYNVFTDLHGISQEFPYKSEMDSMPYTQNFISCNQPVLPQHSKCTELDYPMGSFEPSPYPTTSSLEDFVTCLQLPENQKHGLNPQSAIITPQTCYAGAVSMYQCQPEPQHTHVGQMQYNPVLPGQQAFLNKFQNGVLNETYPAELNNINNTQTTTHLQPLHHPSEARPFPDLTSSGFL

| SMILES | Potency [1] | Potency [2] | Potency [3] | Potency [4] | Potency [5] | Potency [6] | Potency [7] | Potency [8] | outcome [9] | outcome [10] |
| --- | --- | --- | --- | --- | --- | --- | --- | --- | --- | --- |
| C=CC(=O)NC(C)(C)CS(=O)(=O)O | inactive | inactive | inactive | inactive | inactive | inactive | inactive | inactive | inactive | inactive |
| CCCCCCCCCCCCCC(=O)OC(C)C | inactive | inactive | inactive | inactive | inactive | inactive | inactive | inactive | inactive | inactive |
| CCCCNC(=O)NS(=O)(=O)c1ccc(N)cc1 | inactive | inactive | inactive | inactive | inactive | inactive | inactive | inactive | inactive | inactive |
| COC(=O)c1ccc(O)cc1 | inactive | inactive | inactive | inactive | inactive | inactive | inactive | inactive | inactive | inactive |
| Cc1c(N(C)CS(=O)(=O)O)c(=O)n(-c2ccccc2)n1C | inactive | inactive | inactive | inactive | inactive | inactive | inactive | inactive | inactive | inactive |
| Cc1cccc(C)c1O | inactive | inactive | inactive | inactive | inactive | inactive | inactive | inactive | inactive | inactive |
| CCCCCCCCCCCCCCCCCC(=O)OCC(O)CO (centres undefined) | inactive | inactive | inactive | inactive | inactive | inactive | inactive | inactive | inactive | inactive |
| Cc1cccc2ccccc12 | inactive | inactive | inactive | inactive | inactive | inactive | inactive | inactive | inactive | inactive |
| CC(C)(C)NCC(O)c1ccc(O)c(CO)c1 (centres undefined) | inactive | inactive | inactive | inactive | inactive | inactive | inactive | inactive | inactive | inactive |
| NC(=O)N1c2ccccc2C=Cc2ccccc21 | inactive | inactive | inactive | inactive | inactive | inactive | inactive | inactive | inactive | inactive |
| O=C1CCCCCN1 | inactive | inactive | inactive | inactive | inactive | inactive | inactive | inactive | inactive | inactive |
| Cn1cnc2c1c(=O)[nH]c(=O)n2C | inactive | inactive | inactive | inactive | inactive | inactive | inactive | inactive | inactive | inactive |
| CC(=O)CCC(C)C | inactive | inactive | inactive | inactive | inactive | inactive | 61.1 µM (active) | inactive | inactive | inactive |
| C=CCOC(=O)CC(C)C | inactive | inactive | inactive | inactive | inactive | inactive | inactive | inactive | inactive | inactive |
| CCCCOCCOCCOC(C)=O | inactive | inactive | inactive | inactive | inactive | inactive | inactive | inactive | inactive | inactive |
| Cc1ccc(O)c(-n2nc3ccccc3n2)c1 | inactive | 21.1 µM (active) and 60.6 µM (active) and 17.2 µM (active) | inactive | inactive | inactive | inactive | 60.6 µM (active) | inactive | inactive | inactive |
| OCCCc1ccccc1 | inactive | inactive | inactive | inactive | inactive | inactive | inactive | inactive | inactive | inactive |
| CC(=O)OC/C=C(C)/C=C/C=C(C)/C=C/C1=C(C)CCCC1(C)C | inactive and 66.9 µM (active) and 61.1 µM (active) | inactive | inactive | inactive | inactive | inactive | 59.6 µM (active) | inactive |  |  |
| COC(=O)c1ccc(C=O)cc1 | inactive | inactive | inactive | inactive | inactive | inactive | inactive | inactive | inactive | inactive |
| CC(=O)c1ccc(S(=O)(=O)NC(=O)NC2CCCCC2)cc1 | inactive | inactive | inactive | inactive | inactive | inactive | inactive | inactive | inactive | inactive |
| N[C@@H](Cc1c[nH]c2ccc(O)cc12)C(=O)O | inactive | 9.44 µM (active) and 5.29 µM (active) | inactive | inactive | inactive | inactive | inactive | inactive | inactive | inactive |
| C#C[C@]1(O)CC[C@H]2[C@@H]3CCC4=CC(=O)CC[C@@H]4[C@H]3CC[C@@]21CC | inactive | inactive | inactive | inactive | inactive | inactive | 48.6 µM (active) | inactive |  |  |
| COc1cc(C=O)ccc1O | inactive | inactive | inactive | inactive | inactive | inactive | inactive | inactive |  |  |

| SMILES | Potency [1] | Potency [2] | Potency [3] | Potency [4] | Potency [5] | Potency [6] | Potency [7] | Potency [8] | outcome [9] | outcome [10] |
| --- | --- | --- | --- | --- | --- | --- | --- | --- | --- | --- |
| NC(N)=NC(N)=NCCc1ccccc1 | inactive | inactive | inactive | inactive | inactive | inactive | 6.08 µM (active) and 6.68 µM (active) | inactive | inactive | inactive |
| CC(=O)Oc1ccccc1C(=O)O | inactive | inactive | inactive | inactive | inactive | inactive | inactive | inactive | inactive |  |
| CN/C(=C\[N+](=O)[O-])NCCSCc1ccc(CN(C)C)o1 | inactive | inactive | inactive | inactive | inactive | inactive | inactive | inactive | inactive |  |
| CC(O)COc1ccccc1 (centres undefined) | inactive | inactive | inactive | inactive | inactive | inactive | inactive | inactive | inactive | inactive |
| COc1ccccc1O | inactive | inactive | inactive | inactive | inactive | inactive | inactive | inactive and 24.5 µM (active) | inactive | inactive |
| Oc1cccc(O)c1 | inactive | inactive | inactive | inactive | inactive | inactive | inactive | inactive | inactive | inactive |
| CC1(C)O[C@@H]2[C@@H](CO[C@@]3(COS(N)(=O)=O)OC(C)(C)O[C@@H]23)O1 | inactive | inactive | inactive | inactive | inactive | inactive | inactive | inactive | inactive | inactive |
| CCCCCCCC(=O)OCC(O)CO (centres undefined) | inactive | inactive | inactive | inactive | inactive | inactive | inactive | inactive |  | inactive |
| CC(C)CC(C)CC(O)CC(C)C (centres undefined) | inactive | inactive | inactive | inactive | inactive | inactive | inactive | inactive |  | inactive |
| Nc1ccc(N=Nc2ccccc2)c(N)n1 | 27.4 µM (active) and 54.5 µM (active) | 13.3 µM (active) and 13.8 µM (active) and 34.4 µM (active) | inactive | inactive | inactive | inactive | inactive and 26.6 µM (active) | inactive |  | inactive |
| C=C(C)OC(C)=O | inactive | inactive | inactive | inactive | inactive | inactive | inactive | inactive |  | inactive |
| OC[C@@H](O)[C@@H](O)[C@H](O)[C@H](O)CO | inactive | inactive | inactive | inactive | inactive | inactive | inactive | inactive |  | inactive |
| O=c1c(-c2ccc(O)cc2)coc2cc(O)cc(O)c12 | inactive | inactive and 12.2 µM (active) | inactive | inactive | 48.1 µM (active) and 38.9 µM (active) | inactive | 6.74 µM (active) and 10.6 µM (active) | inactive |  | inactive |
| COc1cc(O)c(C(=O)c2ccccc2)cc1S(=O)(=O)O | inactive | inactive | inactive | inactive | inactive | inactive | inactive | inactive |  | inactive |
| CCN1CCCC1=O | inactive | inactive | inactive | inactive | inactive | inactive | inactive | inactive |  | inactive |
| COCC(C)N (centres undefined) | inactive | inactive | inactive | inactive | inactive | inactive | inactive | inactive |  | inactive |
| Nc1cccc(N)c1 | inactive | 54.4 µM (active) | inactive | inactive | inactive | inactive | inactive | inactive | inactive | inactive |
| COc1cc2c(c(OC)c1OC)-c1ccc(OC)c(=O)cc1[C@@H](NC(C)=O)CC2 | inactive | inactive | inactive | inactive | inactive | inactive |  | inactive | inactive | inactive |
| COCCOCCOC | inactive | inactive | inactive | inactive | inactive | inactive | inactive | inactive | inactive | inactive |
| C=C(C)C(N)=O | inactive | inactive | inactive | inactive | inactive | inactive | inactive | inactive |  | inactive |
| CC(C)Cc1ccc(C(C)C(=O)O)cc1 (centres undefined) | inactive | inactive | inactive | inactive | inactive | inactive | inactive | inactive |  | inactive |
| CCN(CC)CCOC(=O)c1ccc(N)cc1 | inactive | inactive | inactive | inactive | inactive | inactive | inactive | inactive | inactive | inactive |
| N[C@@H](Cc1c[nH]c2ccccc12)C(=O)O | inactive | 30.7 µM (active) | inactive | inactive | inactive | inactive | inactive | inactive |  | inactive |
